PubChem BioAssay AID2314 (National Center for Advancing Translational Sciences (NCATS), 2010)
The campaign covered roughly 300,000 compounds. About 37,000 (12%) were called active. No stated cut-off is given here; in the data, active means max response mostly above about 13% (no sharp cut-off); inactive means mostly below about 14%. Only a selection was taken, and actives are over-represented in it overall.

Assay: Cycloheximide Counterscreen for Small Molecule Inhibitors of Shiga Toxin; further: read at 38.3 µM for the half of the compounds with a filed dose; 0% is about no effect
Conditions: cell reporter, cycloheximide protein synthesis inhibition counterscreen; hits give high values

SMILES	max response
Cc1cc(Cl)ccc1OCCCC(=O)Nc1cccc(-n2cnnn2)c1	1.51% (inactive)
Cc1cc(N2CCN(c3ccccc3)CC2)nc(N2CCOCC2)n1	-2.2% (inactive)
Cn1c(CNC(=O)c2ccccc2F)nnc1SCc1ccc(F)cc1	6.96% (inactive)
COc1cccc(NC(=O)N2CCCC2C(=O)NC2CCCCC2)c1 (stereo unspecified)	-2.55% (inactive)
N#C/C(=C\c1ccc(-c2cccc([N+](=O)[O-])c2)o1)C(=O)NCCN1CCOCC1	2.05% (inactive)
Cc1ccc(OCc2nnc(NC(=O)OCC(C)C)s2)cc1	-6.37% (inactive)
CCOc1ccc(CNC(=O)C2CCCN(c3nnc(C)c4c(C)n(-c5ccccc5)nc34)C2)cc1 (stereo unspecified)	-1.93% (inactive)
COc1ccc(NC(=O)C(C)N2c3cccc4cccc(c34)S2(=O)=O)c(OC)c1 (stereo unspecified)	-5.29% (inactive)
O=C(Nc1ccc2c(c1)C(=O)OC2)Nc1cccc2ccccc12	8.24% (inactive)
C[n+]1ccc(/C=C/c2c[nH]c3ccccc23)cc1	0.857% (inactive)
CCOC(=O)c1sc(NC(=O)c2ccncc2)nc1C	0.888% (inactive)
CC(C)c1ccc(NC(=S)NC2CC3C=CC2C3)cc1 (stereo unspecified)	51.4% (active)
S=c1[nH]nc(-c2cccnc2)n1/N=C/C(Cl)=C\c1ccccc1	-2.93% (inactive)
CC(C)CNC(=O)COC(=O)/C=C/c1ccco1	-2.86% (inactive)
CCOC(=O)c1c(-c2ccc(C)cc2)csc1/N=C(\C)C1=C(O)c2ccccc2C1=O	11.2% (active)
Cc1c2cnn(CC(=O)NCCCN3CC(C)CC(C)C3)c(=O)c2c(C)n1Cc1ccc(Cl)cc1 (stereo unspecified)	-5.34% (inactive)
CC(Oc1ccc(Cl)cc1Cl)C(=O)/C=C/N(C)C (stereo unspecified)	2.24% (inactive)
Cc1cccc(C(=O)NCCCN2CCCC2=O)c1	-1.36% (inactive)
CC(C)(C)c1ccc(OC(=O)N2CCCCC2)cc1	54.1% (active)
CC(/C=C/c1ccccc1)=N\NC(=O)C1CC1(C)c1ccccc1 (stereo unspecified)	-2.65% (inactive)
CN(C)Cc1ccc(F)cc1Sc1cc(Cl)ccc1Cl	-1.42% (inactive)
Cc1ccc2c(c1)N(CC(=O)N1CCOCC1)C(=O)CO2	-3.08% (inactive)
COC(=O)c1ccc(NC(=O)c2cc(Cl)ccc2OC)cc1	0.237% (inactive)
Cn1nnc(NC(=O)CSc2ncn[nH]2)n1	-1.09% (inactive)

SMILES	max response
CCc1ccc(NC(=O)CN2C(=O)COc3ccc(S(=O)(=O)N4CCCC4)cc32)cc1	-7.9% (inactive)
COC(=O)c1cccc(NS(C)(=O)=O)c1	-1.63% (inactive)
COc1ccc(CCn2c(-c3ccco3)nc3nc4ccccc4nc32)cc1OC	7.86% (inactive)
CCOc1ccc(N/C=C/C(=O)c2ccccc2)cc1	38.2% (active)
CCOC(=O)c1cc(C)nc(S(C)(=O)=O)c1C#N	24.3% (active)
O=C(NC(=S)Nc1ccc(NC(=O)c2cccs2)cc1)c1ccc([N+](=O)[O-])cc1	0.608% (inactive)
CCCCCOc1ccc(/C=C/C(=O)NCCc2nc3ccccc3[nH]2)cc1OC	1.2% (inactive)
COc1cc(/C=N/NC(=S)Nc2cccnc2)cc(OC)c1O	14% (inactive)
Cc1cc(C)nc(-n2ncc3c2CC(c2ccc(C(C)C)cc2)CC3=O)n1 (stereo unspecified)	3.79% (inactive)
O=C(NCc1ccco1)c1ccc([N+](=O)[O-])cc1Cl	-2.66% (inactive)
COc1ccc2cc(C(=O)O)n(CC(=O)c3ccccc3)c2c1	-1.7% (inactive)
COC(=O)c1ccc(Nc2ncnc3sccc23)cc1	39.2% (active)
NNc1nc2c(Cl)cccc2s1	53.2% (active)
COc1ccc(CN2CN(C3CCCC3)CSC2=S)cc1	3.32% (inactive)
C=CS(=O)c1sc(Cl)c(N2CCOCC2)c1[N+](=O)[O-] (stereo unspecified)	-4.64% (inactive)
CCCC(=O)N1c2ccccc2NC2=C(C(=O)CCC2)C1c1ccc(F)cc1 (stereo unspecified)	-1.45% (inactive)
Cc1cccc(-n2c(O)c(/C=N/N3CCOCC3)c(=O)[nH]c2=S)c1	-8.26% (inactive)
O=C(c1[nH]ncc1-c1ccc(Cl)cc1)C1CO1 (stereo unspecified)	16.3% (inactive)
CCN(CC)CCCNC(=O)c1cc(-c2cccc(Cl)c2)on1	0.892% (inactive)
COc1ccccc1CNS(=O)(=O)c1c(C)[nH]c(C)c1C(=O)N1CCCCC1	11% (inactive)
COc1ccc(CNC(=O)C(C)n2nc(C)c3c(C)n(-c4ccccc4)nc3c2=O)c(OC)c1 (stereo unspecified)	-7.8% (inactive)
C=CCNC(=S)NNc1ncnc2sc3c(c12)CC(C)(C)OC3	-1.51% (inactive)
O=C(CSc1nc2nccnc2c(=O)n1Cc1cccs1)Nc1ccccc1F	18.8% (inactive)
Cc1cccc(C(=O)Nc2ccc(C(=O)/C=C/c3cccs3)cc2)c1	76% (active)

SMILES	max response
CC(C)N(Cc1ccccc1)C(=O)COC(=O)c1cnccn1	-3.2% (inactive)
COCc1cc(=O)[nH]c(SC)n1	-3.39% (inactive)
O=C(C1CC1)N1N=C(c2ccc(Br)cc2)CC1(O)C(F)(F)F (stereo unspecified)	-6.68% (inactive)
CC(=O)Nc1ccc(C(=O)N(C2=NC(C)CS2)c2ccc(Cl)cc2)cc1 (stereo unspecified)	28.7% (active)
O=C(N/N=C/c1ccc(Cl)c(Cl)c1)c1ccc2nc[nH]c2c1	16.3% (active)
Cc1cc(C)cc(N(CC(=O)NC2CCCC2)C(=O)CCC(=O)Nc2cc(C)on2)c1	-3.66% (inactive)
O=C(c1cccc([N+](=O)[O-])c1)N1CCN(C(=O)c2ccco2)CC1	-0.729% (inactive)
O=C(N/N=C/c1ccc(OC(=O)c2ccccc2Cl)cc1)c1ccc(O)cc1	-3.06% (inactive)
COc1ccc(C)cc1Nc1nc(C)nc2c1oc1ccccc12	-2.13% (inactive)
O=C(NCCCn1ccnc1)/C(=C\c1ccccc1F)NC(=O)c1ccccc1	-1.78% (inactive)
CCOc1ccccc1NC(=S)NC(=O)CCc1ccccc1	1.38% (inactive)
COc1cc(C(=O)N2CCN(C)CC2)cc(OC)c1OC	-1.54% (inactive)
Oc1ccc(-c2[nH]ncc2-c2nc3ccccc3s2)c(O)c1	10.7% (inactive)
CCOCc1nnc(NC(=O)CCS(=O)(=O)Cc2ccccc2)s1	-1.02% (inactive)
O=c1c2ccccc2[nH]c(=S)n1CCN1CCC(=C(c2ccc(F)cc2)c2ccc(F)cc2)CC1	-1.14% (inactive)
COc1ccc2c3c(c(=O)oc2c1OCC(=O)C(C)(C)C)CCCC3	35% (active)
O=C(/C=C/c1ccc(F)cc1)NCCNC(=O)/C=C/c1ccc(F)cc1	-1.57% (inactive)
CN(C)CCCNC(=S)N1CCC(c2nc3ccccc3[nH]2)CC1	-2.52% (inactive)
CCOc1ccc(OCc2ccc(C(=O)N(C)c3ccccc3)o2)cc1	2.57% (inactive)
COc1ccc(C(=S)Nc2ccccc2)cc1	37.3% (active)
Cc1ccc(S(=O)(=O)/N=C(\N)c2ccc(F)cc2)cc1	6.04% (inactive)
Cc1ccc(CNC(=O)CCS(=O)(=O)c2ccc3c(c2)CC(C)N3C(=O)C2CC2)o1 (stereo unspecified)	22.1% (active)
Cc1cccc(S(=O)(=O)CC(=O)Nc2nc(-c3ccccc3)cs2)c1	-5.29% (inactive)
Cc1cc(-c2nnc(CCC(=O)NC(c3ccccc3)c3ccccc3)o2)no1	25.2% (active)

SMILES	max response
CCn1c(SCC(=O)NC2=NCCS2)nnc1C(C)NC(=O)c1ccccc1F (stereo unspecified)	-2.33% (inactive)
CCOc1cc(C(=O)O)ccc1OCCOc1ccccc1	-8.53% (inactive)
CCNc1ccc(C(=O)OCC(=O)N2c3ccccc3NC(=O)C2(C)C)cc1[N+](=O)[O-]	-4.72% (inactive)
O=C(COc1nsnc1N1CCOCC1)Nc1ccccc1Cl	8.06% (inactive)
Cc1ccc(Cl)c(OCC(=O)N2CCc3ccccc3C2)c1	30% (active)
Cc1ccc(NS(=O)(=O)c2ccc3c(c2)oc(=O)n3C)c(C)c1	0.896% (inactive)
COC(=O)c1cc(Cl)c(NC(=O)c2ccco2)cc1OC	3.33% (inactive)
CCN(CC)CCNc1nc(-c2ccc(OC(F)F)cc2)c(C)s1	-2.43% (inactive)
NS(=O)(=O)c1ccc(Nc2nc(-c3ccccc3)cs2)cc1	18.5% (inactive)
CCCCc1nc2cc(C(=O)NCCc3cnn(C)c3)ccc2o1	38.8% (active)
COc1ccccc1N=Nc1c(O)[nH]c(=S)[nH]c1=O	18.5% (active)
COc1cc(CN2CCC(n3nccc3NC(=O)CCCc3ccccc3)CC2)ccc1O	-1.56% (inactive)
CCOC(=O)N1CCC(NC(=O)c2ccc3nc(N4CCOCC4)sc3c2)CC1	-1.55% (inactive)
Cc1ccc(C(=O)N2CC(=O)Nc3ccc(F)cc3C2c2ccc(F)cc2)cc1 (stereo unspecified)	-2.84% (inactive)
Cc1cccc(/C(N)=N/OC(=O)c2ccccc2Cl)c1	37% (active)
COC(C[C@@H](O)[C@H](C)[C@H](O)COCc1ccccc1)OC	5.98% (inactive)
COc1cc(C2C(C(=O)c3ccco3)=C(O)C(=O)N2c2cc(C)on2)ccc1OCc1ccccc1 (stereo unspecified)	-4.25% (inactive)
C=CCNc1nc(N)c([N+](=O)[O-])c(NC2CCCCC2)n1	-4.11% (inactive)
CCN(CC)c1ccc(NC(=O)CCc2nnc3ccc(N4CCCCC4)nn23)c(C)c1	-1.8% (inactive)
CC(Sc1nnc(-c2ccccc2F)n1C1CC1)C(N)=O (stereo unspecified)	-2.7% (inactive)
CCCn1c(SCC(=O)c2ccc3c(c2)OCCO3)nnc1C(C)C	15.2% (active)
COc1ccc(-c2cc(=O)oc3cc(OC(C)C(=O)Nc4ccc(CN5CCOCC5)cc4)ccc23)cc1 (stereo unspecified)	-4.69% (inactive)
CN(CCO)S(=O)(=O)c1ccc2c(c1)C(=O)c1cc(S(=O)(=O)N(C)CCO)ccc1-2	-1.96% (inactive)
COc1ccc(-c2noc(CCCC(=O)NC3CCCC3)n2)cc1OC	3.35% (inactive)
